Source: PubChem BioAssay
In the library only some 2.2% were active in any assay of this set; here they are far more common.
ADAM17 inh – ADAM17 inhibitors, primary screen, biochemical, QFRET; recombinant ADAM17, EDANS/DABCYL FRET peptide cleavage; inhibition, % at 6.95 µM; 370,000 tested, 0.83% active; AID 720648, 2013;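 active means inhibition above the mean of compounds lying between control limits plus 3 SD, set per campaign, cut at about 8.5% in these data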
ADAM10 inh – human ADAM10 inhibitors, primary screen, biochemical, QFRET, HTS. Disintegrin and metalloproteinase domain-containing protein 10 (Homo sapiens), O14672. recombinant ADAM10, EDANS/DABCYL FRET peptide cleavage, 3 h. inhibition, % at 7 µM. 370,000 tested, 0.62% active. AID 720582, 2013;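 active means inhibition above a per-campaign cutoff equal to the mean of compounds falling between control-based bounds plus 3 SD, cut at about 20% in these data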
proKLK7 act – proKLK7 zymogen activators, primary screen, biochemical, fluorescence intensity | Kallikrein-7 (Homo sapiens), P49862 | purified proKLK7, EDANS-DABCYL substrate fluorescence; 100% is mature enzyme control, 0% vehicle | activation, % at 7 µM | 370,000 tested, 0.9% active | AID 652039, 2013;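 active means activation above the mean of all tested compounds plus 3 SD, computed per campaign excluding outliers beyond control limits, cut at about 13% in these data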
GC-A act – GC-A stimulated cGMP production enhancers – HEK293 GC-A cells, cGMP TR-FRET, EC30 ANP, primary screen; Atrial natriuretic peptide receptor 1 (Homo sapiens), P16066; 0% at EC30 ANP, 100% saturating ANP; activation, % at 10 µM; 370,000 tested, 0.14% active; AID 1671463, 2021; in the data active means activation above about 40%
GC-B act – human GC-B receptor activators, primary screen, HEK293 GC-B cells, cGMP TR-FRET, EC30 CNP | 370,000 tested, 0.11% active | Atrial natriuretic peptide receptor 2 (Homo sapiens), P20594 | activation, % at 10 µM | 0% at EC30 CNP, 100% saturating CNP;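 active means activation at 10 µM reaching about 35% in either raw or pattern-adjusted values, limit read from the data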
ADAM10 confirm – human ADAM10 inhibitors, confirmation, biochemical, QFRET, triplicate; 2,100 tested, 1% active; AID 743208, 2013; ADAM10 QFRET peptide cleavage, EDANS fluorescence; inhibition, % at 6.95 µM; shares compounds with ADAM10 inh;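 active means inhibition above about 20% chosen separately for each screening run, limit read from the data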
ADAM17 counter – ADAM17 inhibitors, counter-screen for ADAM10 exosite inhibitor project, biochemical, QFRET, high throughput; inhibition, % at 6.95 µM; 2,100 tested, 0.5% active; shares compounds with ADAM10 inh; ADAM17 QFRET peptide cleavage, EDANS fluorescence;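 active means mean triplicate inhibition above the solvent-only control wells' mean plus 3 SD, cut at about 12% in these data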
Each line names hits and unclear results; the compound was inactive in the other large screens (follow-up assays come after a bar, where shown).

COC(=O)[C@]12C[C@H](CC(=O)N3CCCCC3)C(=O)N(CCC3=CCCCC3)C1=C[C@H](C(C)C)O[C@@H]2C1CC1	none
Cc1ccc(OCC(=O)N/N=C/c2cn(Cc3ccccc3)c3ccccc23)cc1	ADAM10 inh 23 | ADAM10 confirm inactive | ADAM17 counter inactive
Cc1ccc(SCCC(=O)OCC(=O)Nc2ccc(C(N)=O)cc2)cc1	ADAM10 inh 95 | ADAM10 confirm inactive | ADAM17 counter inactive
Cc1ccc(Cn2nnc3c2-c2ccccc2S(=O)(=O)N(C2CC2)C3)cc1	none
COc1ccc(Nc2nc(-c3ccccc3O)nc3ccccc23)cc1	ADAM10 inh 21 | ADAM10 confirm inactive | ADAM17 counter inactive
C=CCN(C)CC#Cc1ccc(OC)cc1	none
Cc1ccc2oc(=O)c(/C=C(\O)c3ccco3)nc2c1	ADAM10 inh 21.3 | ADAM10 confirm inactive | ADAM17 counter inactive
COC(=O)c1ccc(-c2cc3onc(-c4ccccc4)c3c(=O)n2C)cc1	ADAM10 inh 71 | ADAM10 confirm 25 | ADAM17 counter inactive
CCC(C)[C@H](NC(=O)OC(C)(C)C)C(=O)N[C@@H](Cc1ccccc1)C(=O)OC (stereo not given in full)	none
CC1=C(C(N)=O)C(c2cccs2)n2ncnc2N1 (stereo not given)	none
CSc1ccc(CN(C)C(=O)c2ccc(S(=O)(=O)Nc3ccccc3)cc2)cc1	ADAM10 inh 21 | ADAM10 confirm inactive | ADAM17 counter inactive
CCOC(=O)c1c(N)sc(C(O)(C(F)(F)F)C(F)(F)F)c1-c1ccc(F)cc1	ADAM17 inh 11, ADAM10 inh 24 | ADAM10 confirm inactive | ADAM17 counter inactive
COc1cccc(NC(=S)NNC(=O)c2ccccc2OC(F)F)c1	ADAM10 inh 21 | ADAM10 confirm inactive | ADAM17 counter inactive
C=CCC[C@H](CCCCC)OC(=O)/C=C/[C@@H](O)[C@H](O)C[C@@H](O)CC=C	ADAM10 inh 21 | ADAM10 confirm inactive | ADAM17 counter inactive
O=C(NC1CCCc2ccccc21)c1cccc(S(=O)(=O)N2CCN(c3ccccc3)CC2)c1 (stereo not given)	ADAM17 inh 9.5, ADAM10 inh 20 | ADAM10 confirm inactive | ADAM17 counter inactive
CCC(=O)Oc1ccc2oc(=O)cc(C)c2c1	none
Fc1ccc(-c2cc(-c3nnc4sc(-c5cccs5)nn34)[nH]n2)cc1	none
O=C(NNc1ccnc2cc(Cl)ccc12)C1CCCCC1	none
O=C(C1CCCN1S(=O)(=O)c1cccc([N+](=O)[O-])c1)N1CCN(c2ccccc2)CC1 (stereo not given)	none
O=C(CSc1nnc(-c2ccccc2)n1-c1ccc(Cl)cc1)c1ccc(Cl)cc1	none
C[C@@H]1CN([C@@H](C)CO)S(=O)(=O)c2ccc(Br)cc2O[C@H]1CN(C)C(=O)Nc1ccc(C(F)(F)F)cc1	ADAM10 inh 21 | ADAM10 confirm inactive | ADAM17 counter inactive
Cc1cc(NC(=O)CS(=O)(=O)c2cn(Cc3ccccc3Cl)c3ccccc23)no1	none
CC(=O)Nc1ccc2c(c1)nc1n2CCOC1	ADAM10 inh 84 | ADAM10 confirm inactive | ADAM17 counter inactive
C=CCN1C(=O)[C@H](CC(=O)NCC2CCCCC2)[C@@]2(C(=O)OCC)CCCC=C12	none
CCc1ccc2c(CN3CCN(S(=O)(=O)c4cccs4)CC3)cc(=O)oc2c1	ADAM10 inh 21 | ADAM10 confirm inactive | ADAM17 counter inactive
